Screening results (PubChem BioAssay)
Shown are actives, neighbours in structure and some others; about 4.2% of the full set was active somewhere.
Wnt act = activates Wnt/beta-catenin signaling in a reporter cell assay; activator, plate reader; activation, % at 9.35 µM; 300,000 compounds, 1.2% hits; in the data active = activation above about 30%, passing the limit was not always enough; inconclusive = no clear call, values can overlap the other calls;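 note: 0% = neutral control wells and 100% = positive control wells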
MITF act = activators of MITF-driven TRPM1 promoter activity in SK-MEL-5 cells; SK-MEL-5 TRPM1-promoter luciferase, 24 h; % of positive control, neutral wells = 0; activation, % at 12.5 µM; 300,000 compounds, 0.75% hits;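 active = mean activation of at least 80% with every replicate also reaching 80%; inconclusive = mean reaches 80% but some replicate falls short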;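 note: 0% = neutral control wells and 100% = parthenolide positive control wells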
FXN GAA850 act = frataxin GAA850 promoter activation; AID 540364; activation, % at 6 µM; 360,000 compounds, 0.56% hits; HEK293 lucGAA850 FXN promoter luciferase reporter, 24 h; percent of 10 µM SAHA response;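 active = activation above the average of all compounds screened plus 3 SD, cutoff fixed separately per campaign, cut at about 7.5% in these data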;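 note: 0% = DMSO wells and 100% = 10 µM SAHA wells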
esBAF inh = blocks esBAF chromatin remodeling in mouse ES cells | Bmi1-luciferase knock-in reporter, 24 h; 100% = twice the neutral-well signal | reporter increase, % at 12.5 µM | 350,000 compounds, 2% hits | AID 602393; in the data active = activation above about 40%; inconclusive = no clear call, values can overlap the other calls;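 note: 0% = median of the plate's neutral control wells and 100% = double that signal; a rise in the Bmi1 reporter signal indicates esBAF inhibition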
AHR act = activates the human aryl hydrocarbon receptor; AHR-responsive luciferase reporter cells, luminescence; activation, % at 5 µM; 320,000 compounds, 2.5% hits; in the data active = activation above about 47%;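 note: 0% = vehicle wells and 100% = reference agonist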
Target sequence (P35869 whole entry, looked up): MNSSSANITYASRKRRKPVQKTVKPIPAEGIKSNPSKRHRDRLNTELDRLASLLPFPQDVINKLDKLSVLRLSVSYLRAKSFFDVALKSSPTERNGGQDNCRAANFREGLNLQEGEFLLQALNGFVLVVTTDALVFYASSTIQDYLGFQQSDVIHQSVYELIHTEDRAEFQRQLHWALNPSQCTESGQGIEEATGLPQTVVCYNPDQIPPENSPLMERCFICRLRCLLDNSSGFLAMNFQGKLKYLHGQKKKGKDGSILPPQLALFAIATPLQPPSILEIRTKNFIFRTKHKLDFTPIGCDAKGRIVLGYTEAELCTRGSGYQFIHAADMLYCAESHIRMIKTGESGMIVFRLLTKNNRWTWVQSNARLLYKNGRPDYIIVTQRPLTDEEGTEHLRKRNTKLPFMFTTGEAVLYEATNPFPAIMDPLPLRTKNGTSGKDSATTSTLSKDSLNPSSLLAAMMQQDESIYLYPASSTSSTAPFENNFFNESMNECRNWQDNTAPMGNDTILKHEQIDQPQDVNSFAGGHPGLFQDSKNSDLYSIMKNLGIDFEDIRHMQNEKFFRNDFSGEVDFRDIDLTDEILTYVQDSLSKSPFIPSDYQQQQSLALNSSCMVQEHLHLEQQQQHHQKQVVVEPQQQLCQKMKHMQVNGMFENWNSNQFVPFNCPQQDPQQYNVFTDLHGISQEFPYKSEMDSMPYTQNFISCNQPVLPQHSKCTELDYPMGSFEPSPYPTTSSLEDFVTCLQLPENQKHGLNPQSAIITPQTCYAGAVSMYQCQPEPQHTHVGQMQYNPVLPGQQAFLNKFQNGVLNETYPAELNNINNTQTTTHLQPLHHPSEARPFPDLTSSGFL
* marks the source's active call; other numbers are inactive results; ? = inconclusive; . = not tested or not shown.

SMILES	Wnt act	MITF act	FXN GAA850 act	esBAF inh	AHR act
Cc1ccc(C(=O)CCC2CCCCC2=O)cc1 (stereo not drawn)	-3	72	0	45*	9
CO[C@@H]1CN(C)C(=O)c2cc(NC(=O)NC(C)C)ccc2OC[C@@H](C)N(Cc2ccc(-c3ccccn3)cc2)C[C@H]1C	.	.	.	2	.
O=C(OCc1nc2ccccc2c(=O)[nH]1)c1cccs1	6	.	0	7	55*
C=CCNc1nc(-c2sc(NC(=O)CC)nc2C)cs1	14	7	-1	.	70*
O=C(NC12CC3CC(CC(C3)C1)C2)c1ccc(-c2ccccc2Cl)o1	4	21	3	45*	-3
COc1ccccc1CNC(=O)C[C@H]1CC[C@@H]2[C@H](COC[C@@H](O)CN2Cc2cccc(-c3ccncc3)c2)O1	.	.	.	6	.
Cc1c(C(=O)Nc2ccccc2)sc2nc(-c3ccccc3)cn12	58*	27	1	?	-7
CC(=O)Nc1cccc(Nc2nc(-c3ccccc3)nc3ccccc23)c1	0	-12	-2	.	62*
Clc1cccc(CSc2ncnc3c2ncn3C2CCCCO2)c1 (stereo not drawn)	8	75	4	76*	.
Cc1cc(NC(=O)c2ccc3nccnc3c2)ccc1Br	66*	70	3	-8	64*
Cc1ccc(-c2csc(NC(=O)c3c(C)noc3C)n2)s1	.	-2	0	.	76*
CCOc1ccccc1NC(=O)c1ccc(Cl)c(NC(=O)CC(c2ccccc2)c2ccccc2)c1	.	-20	1	7	80*
O=C(NCCCn1ccnc1)c1noc2c1CCc1ccccc1-2	.	2	-2	.	29
O=C(Nc1cccc(C(F)(F)F)c1)Oc1ccc(Cl)c2cccnc12	-10	-9	-1	1	49*
O=C(C[C@H]1CC[C@H]2[C@@H](COC[C@@H](O)CN2Cc2cccc(C(F)(F)F)c2)O1)NCc1ccc(F)cc1	.	.	.	3	.
COc1cccc(/C(C)=N/N=C(\C)c2cccc(OC)c2)c1	11	.	3	70*	.
C[C@@H]1CN([C@@H](C)CO)C(=O)c2cc(NC(=O)c3ccncc3)ccc2O[C@@H]1CN(C)S(=O)(=O)c1cn(C)cn1	.	.	.	2	.
O=C(Nc1ccccc1-c1ccccc1)c1ccc(=O)[nH]n1	-2	56	3	43*	16
O=C(CSc1nc2ccccc2s1)NCCOc1ccc(Cl)cc1	.	.	-3	-9	48*
O=C(Cc1noc2ccccc12)Nc1ccc2ccccc2c1	22	.	1	32	25
COc1ccccc1C(=O)/C=C/c1ccc(N2CCCCC2)c([N+](=O)[O-])c1	-1	-7	-5	19	-5
COc1ccc(-c2cn[nH]c2-c2ccc(OCc3ccc([N+](=O)[O-])cc3)cc2O)cc1	.	22	-2	.	51*
Clc1cccc(-c2nc(NCCCN3CCOCC3)c3ccccc3n2)c1	0	-2	1	-7	14
COc1ccc(NC(=O)Nc2c(O)ccc3ccccc23)cc1	16	1	5	.	67*
CN1c2ccc(-c3cccc(F)c3)cc2[C@@H]2[C@@H](CCN2C(=O)Cc2ccccc2)[C@H]1CO	.	.	.	0	.
SMILES	Wnt act	MITF act	FXN GAA850 act	esBAF inh	AHR act
C[C@@H]1CN([C@@H](C)CO)C(=O)c2cc(C#Cc3ccccc3)cnc2O[C@@H]1CN(C)C(=O)CCN1CCCCC1	.	.	.	-4	.
Cc1ccc(-c2cnc(-c3ccncc3)o2)cc1	.	40	5	45*	-2
c1ccc(Cn2nc(-c3ccccc3)nc2-c2ccccc2)cc1	.	19	4	.	3
CN(C)c1ccc(NC(=O)c2ccc([N+](=O)[O-])cc2Cl)cc1	10	30	5	.	2
COc1ccc(/C=C2\CCCC3C2=NN(C(=O)COC(=O)CNC(=O)c2ccccc2)C3c2ccc(OC)cc2)cc1 (stereo not drawn)	.	.	3	12	-4
Oc1ccccc1/C=N/NC(=S)NC1CC2CC1C1C=CCC21 (stereo not drawn)	49*	31	4	57*	12
CC(C)CC#Cc1cnc2c(c1)C(=O)N([C@H](C)CO)C[C@H](C)[C@H](CN(C)C(=O)CN1CCOCC1)O2	.	.	.	-9	.
Cn1c(SCC(=O)O)nc2ccccc2c1=O	-1	-2	2	3	3
CCCCCCCNC(=O)C1(CC2CC(c3ccccc3)=NO2)CCN(C(=O)OC(C)(C)C)CC1 (stereo not drawn)	13	51	0	62*	42
CCc1ccc(NC(=O)C2CCCN2C(=O)NC2CCCCC2)cc1 (stereo not drawn)	1	-9	2	-2	0
O=c1oc2ccccc2c2c1ncn2CCN1CCOCC1	44*	.	3	3	-1
O=c1c2ccccc2nc2ccc(N3CCOCC3)nn12	?	46	3	.	8
CN1C(=O)c2cc(NC(=O)C3CCOCC3)ccc2OC[C@H]2O[C@@H](CC(=O)NCC3CC3)CC[C@H]21	.	.	.	-2	.
Cc1cnc(C(=O)Nc2ccc(N3CCCCC3)cc2)cn1	8	92*	3	.	-2
C[C@H](CO)N1C[C@H](C)[C@H](CN(C)S(=O)(=O)c2ccc(Cl)cc2)Oc2ccc(NC(=O)Cc3ccccc3)cc2CC1=O	.	.	.	2	.
Cc1ccc2c(c1)COc1c3ccc(C(=O)N[C@@H](C)CO)cc3nn1-2	18	77	4	62*	-7
COc1ccc(S(=O)(=O)Nc2ccc3c(c2)C(=O)N([C@H](C)CO)C[C@@H](C)[C@H](CN(C)C(=O)NC(C)C)OCCCC[C@@H](C)O3)cc1	.	.	.	-3	.
C[C@@H]1CN([C@H](C)CO)C(=O)c2cc(C#Cc3ccncc3)cnc2O[C@H]1CN(C)C(=O)c1ccccc1F	.	.	.	5	.
O=C(C[C@@H]1CC[C@@H](NS(=O)(=O)c2ccc(F)cc2)[C@@H](CO)O1)N1CCc2ccccc2C1	.	.	.	1	.
Cn1cc(Cl)c(/C(N)=N/OC(=O)c2ccccc2C(F)(F)F)n1	20	76	3	51*	13
C/C=C/c1ccc2c(c1)O[C@H](CN(C)C(=O)c1ccccn1)[C@@H](C)CN([C@@H](C)CO)S2(=O)=O	.	.	.	2	.
COc1ccc(-c2csc(NC3=NCCCCC3)n2)cc1	0	-4	2	.	58*
Clc1ccc(-c2nnc(-c3ccccc3Cl)o2)cc1	.	38	4	-10	49*
CCCCNC(=O)c1cc(-c2ccc(OC)cc2)on1	.	81*	1	24	1
CN(C(=O)c1cc(-c2ccccc2)on1)C1CCCCC1	34*	174*	7	51*	3
SMILES	Wnt act	MITF act	FXN GAA850 act	esBAF inh	AHR act
CN1C(=O)/C(=C2\SC(N)=NC2=O)c2ccccc21	.	9	1	.	73*
Cc1ccc(C)c(NC(=S)Nc2ncccc2C)c1	20	49	5	?	19
Cn1ccc(C(=O)NC(=S)Nc2ccc([N+](=O)[O-])cc2O)n1	27	69	1	69*	.
C[C@H]1CN([C@@H](C)CO)C(=O)c2cc(NC(=O)Nc3ccc4c(c3)OCO4)ccc2O[C@H]1CN(C)CC1CCCCC1	.	.	.	0	.
COc1ccc(S(=O)(=O)Nc2ccc3c(c2)C(=O)N([C@@H](C)CO)C[C@@H](C)[C@H](CN(C)S(=O)(=O)c2cccs2)OCCCC[C@H](C)O3)cc1	.	.	.	4	.
COc1ccccc1NC(=O)c1csc2c1CCC(C)C2 (stereo not drawn)	-2	31	1	.	55*
CC(C)C1N=C(c2ccc3c(c2)OCO3)CC(c2ccccc2O)N1 (stereo not drawn)	.	19	6	47*	59*
O=C(c1ccccc1F)N1CC[C@H]2[C@H](CO)Nc3ccc(-c4cccc(F)c4)cc3[C@H]21	.	.	.	1	.
